Results as given in PubChem BioAssay (NCI).
Compounds without any hit were thinned out: in the full panel of roughly 83,000, 20% have a hit.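 Activity criterion: percent growth below 10, measured after cells in 96-well plates were exposed to a single compound concentration for 48 hours.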 Unmarked numbers belong to inactive results. Active and inactive are the calls of the source.

Tests used:
Assay in all cases: NCI-60 one-dose screen, 48 h (100 = growth as untreated, 0 = no growth, -100 = all killed)
Conditions in all cases: 10 µM unless noted
[1] = tested on: EKVX NSCLC
[2] = tested on: SN12C renal
[3] = tested on: UO-31 renal
[4] = tested on: TK-10 renal
[5] = tested on: ACHN renal
[6] = tested on: CAKI-1 renal
[7] = tested on: CCRF-CEM leukemia
[8] = tested on: MOLT-4 leukemia
[9] = tested on: SR leukemia
[10] = tested on: RPMI-8226 leukemia
[11] = tested on: OVCAR-8 ovarian
[12] = tested on: OVCAR-5 ovarian
[13] = tested on: OVCAR-4 ovarian
[14] = tested on: SK-OV-3 ovarian
[15] = tested on: IGROV1 ovarian
[16] = tested on: HS 578T breast
[17] = tested on: NCI/ADR-RES ovarian

SMILES | growth [1] [%] | growth [2] | growth [3] | growth [4] | growth [5] | growth [6] [%] | growth [7] | growth [8] | growth [9] | growth [10] | growth [11] | growth [12] [%] | growth [13] | growth [14] [%] | growth [15] | growth [16] [%] | growth [17] [%]
CC(O)c1cc2ccccc2c(=O)o1 (stereo unspecified) | 102 | 101% | 89.9% | 105% | 102% | 91.5 | 1.19% (active) | 107% | 96.2% | 96.8% | 102% | 103 | 100% | 99.8 | 107% | 103 | 101
Cc1cc(C)c2sc(=O)n(Cc3nnc(SCCC(=O)O)o3)c2n1 | 102 | 97.8% | 91.8% | 103% | 103% | – | 56.6% | 90.6% | 79.2% | 99.8% | 104% | 99.4 | – | 105 | 102% | 103 | 102
COc1cc(OC)c(S(N)(=O)=O)cc1C(=O)/C=C/c1ccc(Cl)cc1 | 29.8 | 16% | 7.22% (active) | -5.25% (active) | 11.6% | 21.5 | 1.6% (active) | 3.62% (active) | -19.5% (active) | -5.04% (active) | 3% (active) | 17.2 | 49.9% | 33.6 | 6.66% (active) | 13.2 | 20
N#Cc1c(Nc2ccccc2)nn2c(-c3ccc([N+](=O)[O-])cc3)ccnc12 | 99.5 | 104% | 84% | 98% | 102% | 91.9 | 104% | 105% | 103% | 94.1% | 99.9% | 99.6 | – | 111 | 100% | 102 | 101
COc1ccc(CCN2C(=O)CSC2=S)cc1 | 96 | 88.8% | 92% | – | 99.1% | 82.1 | 75.3% | 94.6% | 65.8% | 33.3% | 102% | 95.7 | 92.8% | 111 | 109% | 99.4 | 98.4
COc1ccc(-n2c(SCc3n[nH]c(=S)o3)nc3ccc(Cl)cc3c2=O)cc1 | 98.7 | 92% | 93.7% | 105% | 97% | 85.5 | 98.7% | 111% | 103% | 101% | 101% | 89.7 | 99.3% | 97.7 | 95.8% | 93.9 | 99.4
Cc1ccc(NC(=O)N[C@@H](Cc2cc(F)cc(F)c2)C(=O)NC2C(=O)N3C[C@H](O)C[C@H]3C(=O)N3CCCC[C@H]3C(=O)N[C@@H](CO)C(=O)N3C[C@H](C)C[C@H]3C(=O)O[C@H]2C)c(F)c1 (stereo partly specified) | 40.7 | 22% | 90.7% | 107% | 107% | 82.9 | 35.1% | 54.5% | 40.6% | 17.6% | 44.1% | 43.8 | 29.8% | 33.7 | 60.6% | 40.1 | 107
CC(C)(C)CC(C)(C)n1nnnc1C(Nc1nccs1)c1cc2cccc3ccc4cccc1c4c32 (stereo unspecified) | 97.2 | 99.4% | 87.9% | – | 96.1% | 75.9 | 106% | 121% | 96.6% | 104% | 100% | 84.6 | 99.7% | 103 | 93.5% | 93.8 | 98
CN1CCN(Cc2ccc(NC(=O)c3cncc(C#Cc4cnn5cccnc45)c3)cc2C(F)(F)F)CC1 | 46.6 | 8.93% (active) | 22.3% | 32.8% | 11.2% | 21.6 | 2.51% (active) | 6.57% (active) | -16.3% (active) | 6.03% (active) | 13.5% | 26 | – | 28.3 | 5.44% (active) | 27.2 | 26.5
COc1cc(-c2nc(SC(C)C)n(C(C)C)c(=O)c2C#N)ccc1OCc1ccccc1 | 81.3 | 16.2% | 56.8% | 42.1% | 32.5% | 54.8 | 33% | 22.1% | – | 78.4% | 77% | 93.2 | 4.7% (active) | 103 | 67.1% | 70.1 | 76
Cc1ccc2sc3c(c2c1)OC(N)=C(C#N)C3c1ccc(Cl)cc1 (stereo unspecified) | 70.9 | 93.3% | 75.9% | 97.3% | 87.4% | 60.4 | 75.7% | – | – | 93.2% | 96.7% | 93.4 | 91.1% | 85.7 | 65.2% | 78.3 | 76.2
N#C/C(=C\c1ccc(-c2ccc(Cl)cc2Cl)o1)c1ccc(F)cc1 | 87.4 | 98.6% | 81.5% | – | 89.9% | 68.8 | – | 93.8% | 90.5% | 85% | 93.8% | 92.2 | 80.4% | 81.9 | 86.5% | 89.9 | 93.7
Nc1nc(-c2cccc([N+](=O)[O-])c2)c(N=Nc2ccccc2)s1 | 51.8 | 71% | 62.2% | 81.7% | 63.2% | 39.3 | 48.4% | 50.8% | – | 52.9% | 58.2% | 79.4 | 59.2% | 62.3 | 82.5% | 70.4 | 54.9
CN1CCN(c2nc(-c3csc(-c4ccccc4)n3)cc3ccccc23)CC1 | 63.5 | 50.2% | 43.6% | 73.3% | 16.1% | – | 14.2% | 4.08% (active) | -20.7% (active) | 14.1% | 62.4% | 59.4 | 72.7% | 81.8 | 26.2% | 60.6 | 65.8
CC1(COc2ccc3ncc(C#Cc4cncc(C(=O)Nc5cccc(C(F)(F)F)c5)c4)n3n2)COC1 | 101 | 61.9% | 58.2% | 128% | 72.4% | 81.7 | 88.4% | 84.9% | 56.5% | 92.7% | 81.4% | 81.7 | 82.1% | 96.9 | 62% | 53.6 | 80.3
CCC(NC(c1cc2cccc3ccc4cccc1c4c32)c1nnnn1C(C)(C)C)C1CCCCC1 (stereo unspecified) | 92.1 | 80.8% | 72.1% | 80.6% | 54.5% | 63.1 | 58.1% | 47.2% | 40.9% | 28.1% | 73.2% | 84.6 | 46.5% | 70.8 | 65.2% | 84.5 | 74.4
CNCc1cccc2c1OCCCCCCC(C)(O)CC(C)(C)S(=O)(=O)c1ccc(cc1)-c1cnc(N)c(n1)C(=O)N2 (stereo unspecified) | 62.7 | 16.6% | 23.7% | 65.4% | 10% (active) | 17.6 | 4.37% (active) | 2.61% (active) | -36.6% (active) | -41.9% (active) | 55.3% | 55.9 | 30.3% | 38.1 | 3.36% (active) | 24.1 | 43.2
